From PubChem BioAssay AID1779 (Sanford-Burnham Center for Chemical Genomics, 2009) come the findings set out here.

A word on the inhibition: it is the relative decrease from the control value, in per cent.

The campaign covered roughly 290,000 compounds. About 160 (0.055%) were called active. Shown is part of a subset that was picked to be rich in actives. A number with no mark means an inactive call. No stated cut-off is given here; in the data, active means inhibition above about 50%; inactive means the rest.

Tyrosine-protein phosphatase non-receptor type 22 (Homo sapiens), sequence (Q9Y2R2 whole entry, looked up): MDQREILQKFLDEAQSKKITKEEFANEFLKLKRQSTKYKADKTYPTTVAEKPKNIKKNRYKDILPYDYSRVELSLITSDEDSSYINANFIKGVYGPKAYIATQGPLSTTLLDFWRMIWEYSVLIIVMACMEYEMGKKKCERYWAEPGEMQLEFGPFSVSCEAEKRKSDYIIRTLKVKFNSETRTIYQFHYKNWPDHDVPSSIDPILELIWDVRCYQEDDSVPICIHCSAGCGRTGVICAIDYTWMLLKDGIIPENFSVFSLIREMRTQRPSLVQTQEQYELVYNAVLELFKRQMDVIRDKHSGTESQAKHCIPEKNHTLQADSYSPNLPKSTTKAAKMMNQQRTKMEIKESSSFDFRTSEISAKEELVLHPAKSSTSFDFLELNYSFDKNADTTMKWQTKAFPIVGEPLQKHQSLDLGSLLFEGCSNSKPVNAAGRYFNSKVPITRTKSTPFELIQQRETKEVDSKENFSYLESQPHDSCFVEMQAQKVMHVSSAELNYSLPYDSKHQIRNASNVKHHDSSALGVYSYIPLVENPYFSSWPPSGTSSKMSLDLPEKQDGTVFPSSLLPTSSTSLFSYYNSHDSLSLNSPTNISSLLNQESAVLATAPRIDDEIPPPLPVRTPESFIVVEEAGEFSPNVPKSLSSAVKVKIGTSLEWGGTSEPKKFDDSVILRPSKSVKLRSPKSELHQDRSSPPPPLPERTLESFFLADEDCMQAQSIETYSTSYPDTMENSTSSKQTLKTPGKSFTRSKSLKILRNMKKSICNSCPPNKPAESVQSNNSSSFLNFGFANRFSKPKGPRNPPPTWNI

The test has as its target Tyrosine-protein phosphatase non-receptor type 22 (Homo sapiens) (UniProt Q9Y2R2). The test can be described thus: inhibitors of LYP phosphatase, biochemical, fluorescence intensity, uHTS (AID 1779).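 Further: plate controls were vehicle with enzyme for no effect and no enzyme for full effect.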 The following applies: recombinant LYP phosphatase, at 11.5 µM, active compounds read high.
For `CC(=O)NCCNC(=O)CNC(=O)c1ccc(Cl)cc1`, the inhibition is -1.1%.
Next, `CCOC(=O)c1cnc2c(Cl)cccc2c1NCCN1CCOCC1`: -9.2%; `CCOC(=O)c1cnc2c(Cl)c(Cl)ccc2c1NCCN1CCOCC1`: 59.4% (active).
With `CN(C)S(=O)(=O)N1CCc2ccc(NC(=O)C3CCCO3)cc2C1` (configuration not stated) the figure was -10.7%.
With `CCOC(=O)C1=C(C)NC(=S)NC1c1ccc(-c2cccc(Cl)c2C)o1` (configuration not stated) the figure was 8.2%; with `COC(=O)N/N=C(\C)c1ccc2ccccc2c1OC(F)F`, 68% (active); with `Cc1ccc2[nH]c(=O)cc(C(=O)OCC(=O)c3ccc(F)cc3)c2c1`, 1.2%.
For the compound `O=C1OC(c2ccc(Br)cc2)=N/C1=C\c1ccco1`, the inhibition is 63.7% (active).
Next, `OCCOCCn1c(-c2ccccc2)nc(=S)c2c1CCCC2`: -2.3%.
With `N#C/C(=C\c1ccc(OCc2ccccc2)cc1)C(=O)Nc1ccc(C(=O)O)cc1` the figure was 3%; with `CCN(CCO)Cc1csc2ccc(Br)cc12`, -8.6%; with `COc1ccc(C(=O)Nc2nc(N3C(=O)c4ccccc4C3=O)n(-c3ccccc3)n2)cc1`, -1.2%.
Next, `COc1cc2c(C(=O)Nc3ccccc3F)cn(C)c(=O)c2cc1OC`: -10.5%; `COc1ccc(COC(=O)Nc2cn(C)nc2C(F)(F)F)cc1`: 1.1%.
Consider `O=C(O)c1ccccc1NC(=O)c1cc(-c2ccccc2)nc2ccccc12`, for which the inhibition is -12.6%.
Next, `Cc1cc(NC(=O)COC(=O)COc2ccc(Cl)cc2C)c([N+](=O)[O-])cc1C`: 5.9%.
With `CN1CCN(S(=O)(=O)c2ccc3ccccc3c2)CC1` the figure was -4.3%; with `CC(C)CC(=O)Nc1ccc(C(=O)CN2CCN(c3ccc(O)cc3)CC2)cc1`, -9.4%.
`O=C(NCc1ccco1)c1ccc2ccccc2n1`: the inhibition is 56.3% (active).
Consider `COC(=O)C(C(=O)NCC1CCCO1)C1CCCC1` (configuration not stated), for which the inhibition was -6.5%.
Next, `O=C(COC(=O)COc1ccc(Cl)cc1)Nc1ccc(F)c([N+](=O)[O-])c1`: 2.2%.
With `Cn1cccc1Cc1nnc(SCC(=O)Nc2ccccc2F)n1-c1ccc(F)cc1` the figure was 8.3%; with `COc1cc(/C=C2\SC(=O)N(CC(=O)Nc3cccc(C)c3)C2=O)cc([N+](=O)[O-])c1O`, 4.5%; with `Cc1cc(C)cc(OCC(=O)N/N=C\c2cn(C)nc2C)c1`, 76.1% (active).
Next, `COc1ccc(OC)c2c1nc1n2CCS1`: -2.7%.
Consider `COc1cc(/C=C2/SC(=S)N(CCC(=O)Nc3ccc(C(=O)O)cc3)C2=O)cc(OC)c1OC`, for which the inhibition was -0.9%.
Next, `O=C1/C(=C2\C(=O)N(Cc3ccc(F)cc3)c3ccccc32)SC(=S)N1CCS(=O)(=O)O`: -1.2%.
With `COc1ccc(C(=O)Nc2cccc(C(=O)N3CCCC3)c2)cc1` the figure was -7.1%.
For `COc1ccc(C(=O)Nc2ccc(Cl)cn2)cc1Cl`, the inhibition is 0.7%.
Next, `CCN(CC)CCNC(=O)Cc1nn(CC)c(=O)c2ccccc12`: -9.1%.
With `Cc1cccc(OCC(O)CN2CCOCC2)c1` (configuration not stated) the figure was -8.2%; with `O=C(Nc1nccs1)c1ccc(S(=O)(=O)c2ccccc2)cc1`, -4.6%.
Next, `COc1ccc2cc(C(C)c3nc4ccccc4c(=O)n3N)ccc2c1` (configuration not stated): 4.5%; `CC(=O)c1cccc(NC(=O)c2ccc(OC3CSC3)cc2)c1`: -7%; `Cc1ccc(N=Nc2c(O)n(CN3CCOCC3)c3ccccc23)cc1`: 72% (active).
For the compound `Cc1ccc2[nH]c(=O)cc(C(=O)OCC(=O)c3ccccc3)c2c1`, the inhibition is 70.6% (active).
Turning to `COc1ccc(NC(=O)CN2C(=O)/C(=C3\SC(=S)N(C4CCS(=O)(=O)C4)C3=O)c3ccccc32)cc1` (configuration not stated), the inhibition was -5.2%.
With `COc1ccc(C2CC(=O)OC3=C2C(=O)CC(C)(C)C3)c(OC)c1` (configuration not stated) the figure was -2.3%; with `O=C(O)CCCN1C(=O)/C(=C\c2ccc(-c3nc4ccccc4s3)o2)SC1=S`, 6.8%.
With `Cc1ccccc1NS(=O)(=O)c1cc(S(C)(=O)=O)ccc1Cl` the figure was -0.4%; with `CC1Cc2ccccc2N1C(=O)CCn1c(=O)oc2ccccc21` (configuration not stated), 5.2%; with `Cc1ccccc1NC(=S)NC(NC(=O)c1ccccc1C)C(Cl)(Cl)Cl` (configuration not stated), -5.7%.
With `Cc1ccc(-n2c(=O)c3cc4c(=O)n(-c5ccc(C)c(C)c5)c(=O)c4c(C(=O)c4ccc(C(=O)O)cc4)c3c2=O)cc1C` the figure was 85.8% (active).
As to `O=C(O)c1cccc(NC(=O)c2ccc3c(c2)C(=O)N(c2cccc([N+](=O)[O-])c2)C3=O)c1`, the inhibition is -2%.
Consider `COc1ccc(-c2nnn(CC(=O)N(CCCO)C(C(=O)NC3CCCC3)c3ccncc3)n2)cc1` (configuration not stated), for which the inhibition is -4.7%.
Next, `O=C(NCc1ccccc1)C(c1ccccc1F)N(CC1CCCO1)C(=O)c1ccccn1` (configuration not stated): -7.1%.
With `Clc1ccc2scc(CN3CCCCC3)c2c1` the figure was -6.7%; with `COc1ccc(N2C(=O)CC(NC34CC5CC(CC(C5)C3)C4)C2=O)c(OC)c1` (configuration not stated), -6.7%.
With `CN(C)CCCNc1nc(-c2ccccc2)nc2ccccc12` the figure was -1.4%; with `O=C(c1c(F)cccc1F)N1CCC(O)(c2cccnc2)CC1`, -8.4%; with `COc1ccc(C2CC(c3ccc(Br)cc3)=NN2C(=O)CCC(=O)O)cc1OC` (configuration not stated), -7.6%.
In the case of `Cc1ccc(OCC(O)CNS(=O)(=O)c2ccccc2C(=O)O)cc1` (configuration not stated), the inhibition was -4.9%.
With `O=C(c1ccc2c(c1)OCO2)N1CCC2(CC1)Oc1ccc(Cl)cc1C(=O)C21CC(c2ccccc2)=NO1` (configuration not stated) the figure was 5.7%.
With `C=C(C)Cn1c(SCC(=O)O)nc2c1c(=O)[nH]c(=O)n2C` the figure was -3.9%; with `CCCNC(=O)c1cccc(Cn2nc(C)c(Br)c2C)c1`, -5.3%.
With `COc1ccc(C2SCC(=O)N2CCCN(C)C)cc1` (configuration not stated) the figure was 50.7% (active); with `Cc1ccc(NC(=O)C2CCCN2C(=O)NC2CCCCC2)cc1C` (configuration not stated), -7%.
Take `CCOC(=O)c1sc2nc3c(SCCC(=O)O)cc(C(=O)c4cc(OC)ccc4O)cn3c(=O)c2c1C`: the inhibition was 53.3% (active).
Consider `COc1ccc(/C=C2\SC(N)=NC2=O)cc1Br`, for which the inhibition was -4.5%.
With `CC1(C)Nc2ccccc2C(=O)N1c1ccccc1` the figure was -11.8%.
Next, `COc1cccc(C(=O)NNC(=O)C(=O)N2CCCCC2)c1`: -8.5%; `NC(=O)Nc1ccccc1C(=O)NCCc1ccccc1`: 65% (active); `Cc1nnc(SCc2cccs2)[nH]c1=O`: -5.9%.
In the case of `O=C(O)CCCNc1cc(N2CCC3(CC2)OCCO3)c2noc3c2c1C(=O)c1ccccc1-3`, the inhibition was 75.6% (active).
With `O=C(CNC(=O)c1ccc(Cl)cc1)NCC(F)(F)F` the figure was 68.8% (active); with `Brc1cccc(C2Nc3cccc4cccc(c34)N2)c1`, -6.2%; with `C=CCOc1ccc2cccc(/C=N/NC(=O)c3cc4cc([N+](=O)[O-])ccc4s3)c2c1`, -4.5%.
With `O=c1c(Cc2ccc(F)cc2)c(O)ccn1C1CC1` the figure was -9%; with `CC(O)CNc1nc2c(c(=O)n(Cc3ccc(Cl)c(Cl)c3)c(=O)n2C)n1C` (configuration not stated), -3.6%.
Next, `O=C(Nc1ccccc1)C1=C[C@@H](C2CCCCC2)C[C@@H](OCCCCO)O1`: 2.1%; `CC(=O)Nc1ccc(NC(=O)CSc2ccc(-c3sc(C)nc3C)nn2)cc1`: -10.3%; `O=C(Cn1nc(Cc2cccnc2)c2ccccc2c1=O)Nc1cc(F)ccc1F`: -6.7%.
For the compound `CC1=NN(C(=O)Cn2ccc([N+](=O)[O-])n2)C(O)(C(F)(F)F)C1` (configuration not stated), the inhibition was -3.6%.
With `Cn1nc(-c2ccccn2)nc2c(=O)n(C)c(=O)nc1-2` the figure was 73.5% (active).
Next, `CCc1ccc(NC(=O)CS(=O)CC(=O)NCC2OCCc3ccccc32)cc1` (configuration not stated): -6.3%; `COc1ccc(NC(=O)CC2C(=O)N(Cc3ccccc3)C(=S)N2CCN2CCOCC2)cc1` (configuration not stated): -3.6%; `COc1ccc(N2CCN(C(=O)c3ccc(COc4ccc5c(C)cc(=O)oc5c4)cc3)CC2)cc1`: 2.8%.
On to `O=C(O)c1cccc(-n2cccc2/C=C2/NC(=O)N(c3cccc(Cl)c3)C2=O)c1`, for which the inhibition is 0.3%.
Next, `Cc1c(N=Cc2cc(Br)cc(Br)c2O)cccc1C(=O)O`: -7.4%.
Next, `Cc1cc(C)cc(Cn2ncc(Cl)c(Cl)c2=O)c1`: -5.9%; `C/C(=N\NC(=O)C(=O)Nc1cccc(Cl)c1C)c1ccncc1`: -8%.
With `COC(=O)C1CCN(Cc2ccc(OCCCN3CCN(c4ccc([N+](=O)[O-])cc4)CC3)cc2)CC1` the figure was 78.6% (active); with `NC(=O)Nc1ccc(C(=O)OCC(=O)Nc2cccc(S(=O)(=O)NC3=NCCCCC3)c2)cc1`, -1.2%; with `CC(=O)/C=C(\C)NCCNc1c(F)c(F)c(CO)c(F)c1F`, -3.3%.
As for `O=C(COC(=O)c1cc(-c2cccs2)nn1-c1ccccc1)Nc1ccc(F)c([N+](=O)[O-])c1`, the inhibition is -7.7%.
Next, `COc1cc(/C=C(\C#N)C(=O)Nc2cccc(C(=O)O)c2)ccc1OCc1ccc(C)cc1`: -1.7%; `COC(=O)C(C)n1cnc2c(nnn2-c2ccc(C)cc2)c1=O` (configuration not stated): -13%; `CN(C)CCCN1C(=O)CSC1c1ccccc1` (configuration not stated): -5.4%.
Next, `O=C(COc1ccccc1F)Nc1cc(S(=O)(=O)N2CCOCC2)ccc1N1CCOCC1`: -1.3%; `COC(=O)C1=NN(C(=O)c2ccc(Br)cc2)C(O)(C(C)(C)C)C1` (configuration not stated): -3.5%.
Next, `Cc1noc(NS(=O)(=O)c2ccc(NC(=O)c3nn(-c4ccccc4)ccc3=O)cc2)c1C`: 53.3% (active); `CC(=O)Nc1cccc(NC(=O)c2c(-c3ccccc3Cl)noc2C)c1`: -3.7%.
For `CCSc1nnc(NC(=O)C2CCCCC2)s1`, the inhibition was -4.2%.
With `c1coc(C2Nc3cccc4cccc(c34)N2)c1` the figure was 18.4%; with `Cc1c(Cl)cccc1NC(=S)N=Nc1c(O)n(CN2CCOCC2)c2ccccc12`, -0.8%.
With `Cc1cc(NC(=O)Cn2c(=O)n(CCCCC(=O)NC3CCN(Cc4ccccc4)CC3)c(=O)c3ccccc32)n[nH]1` the figure was 73.8% (active); with `O=C(O)C1CCCCC1C(=O)Nc1ccc(Cl)cc1` (configuration not stated), -1.6%.
